Source: PubChem (several laboratories)
In the library only some 12% were active in any assay of this set; here they are far more common.
CHOP inhibitor – blocks CHOP induction under ER stress | AID 2732 | CHO-K1 CHOP-promoter luciferase, tunicamycin-induced, 15-18 h | inhibition, % at 10 µM | 3.8% of 220,000 active;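 active means compounds that reduced the stress-induced luciferase reporter signal by more than about 70% of percent inhibition, limit read from the data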;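 further: 0% = tunicamycin plus vehicle and 100% = wells without tunicamycin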
WT yeast gro inh – growth inhibition of WT yeast, mitochondrial fusion screen | 2.1% of 190,000 active | inhibition, % at 10 µM | AID 1362 | mitochondrial fusion phenotypic screen, WT strain; in the data active means inhibition above about 58%; tested in S. cerevisiae
Arbovirus anti – arbovirus infection inhibition. 0.37% of 200,000 active. inhibition, % at 10 µM. AID 1251. arbovirus infection cell-based antiviral screen; in the data active means inhibition above about 30%
L major viab – reduces viability of Leishmania major promastigotes. resazurin fluorescence viability. inhibition, % at 10 µM. 9% of 200,000 active; in the data active means inhibition above about 50%;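 further: promastigotes grown with compound for 44 hours at 28 °C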
* marks the source's active call; other numbers are inactive results; x = no result shown.

SMILES | CHOP inhibitor | WT yeast gro inh | Arbovirus anti | L major viab
Cc1ccccc1Cn1nc(C)c(NC(=O)C2c3ccccc3Oc3ccccc32)c1C | 50.7 | 3.8 | 1.5 | 84.3*
O=C(NCc1cccnc1)C(=O)Nc1ccc([N+](=O)[O-])cc1 | -7.5 | -8.1 | 6.0 | -0.1
CCN(CC)CC(O)COc1ccccc1C(=O)CCc1ccccc1 (centres undefined) | x | 16.9 | 15.0 | 94.8*
CC(C)c1ccc(Nc2nc(Cl)nc(NCc3ccco3)n2)cc1 | 79.5* | x | x | x
CC(C(=O)Nc1cccc([N+](=O)[O-])c1)N1CCN(C/C=C/c2ccccc2)CC1 (centres undefined) | 16.2 | 24.7 | 8.3 | 81.5*
CCc1ccc(NC(=S)NC2CC3CCCC(C2)N3Cc2cccs2)cc1 (centres undefined) | 0.0 | -1.1 | -15.1 | 90.7*
Cc1ccc(C2c3sc(=O)[nH]c3SC3C(=O)NC(=O)C32)cc1 (centres undefined) | 9.0 | -20.7 | -3.0 | -3.8
CCc1nc(SCC(=O)Nc2nnc(CC)s2)c2c(C)c(C)sc2n1 | 95.6* | -7.4 | 3.5 | -5.4
COc1cnn(C(C)(C)C)c(=O)c1Cl | 20.9 | 3.2 | -0.6 | -3.6
CC1CC1C(=O)OCC(=O)Nc1ccc2[nH]c(=O)[nH]c2c1 (centres undefined) | -6.5 | -3.0 | 1.8 | -3.9
CC(C)NC(=S)N/N=C/c1ccc(C(C)(C)C)cc1 | 91.3* | 61.5* | -32.5 | 3.9
Cn1ccnc1Sc1ccc(/C=N/NC(=O)c2ccccc2O)cc1[N+](=O)[O-] | 26.9 | -7.9 | -2.4 | -5.6
COc1ccccc1N(CC(O)Cn1ccnc1C)S(=O)(=O)c1ccc(C)cc1 (centres undefined) | 17.3 | -18.1 | -5.7 | 0.3
O=C(COC(=O)c1cc(=O)[nH]c2ccccc12)c1ccc(Br)cc1 | 71.7* | x | x | x
Nc1ccccc1Nc1cc(-c2ccccc2)nn1-c1cccc(Cl)c1 | 90.5* | 67.7* | 1.1 | 6.8
OCCCNCc1ccc(-c2ccccc2)cc1 | 7.1 | -10.2 | -10.2 | 91.8*
CSc1ccccc1C(=O)C1CCCN(Cc2c(C)n(C)n(-c3ccccc3)c2=O)C1 (centres undefined) | 8.7 | 1.3 | -22.5 | 6.1
CN1CC(=O)N(CC(=O)N2CCC(Cc3ccccc3)CC2)C1=O | 11.9 | -9.3 | -5.4 | -3.3
Cc1ccc(O)c(/C=N/NC(=O)c2[nH]ncc2Br)c1 | 52.1 | -5.4 | -14.4 | 97.5*
COc1ccc(-n2c(C)cc(-c3cn4cccc(C)c4n3)c2C)cc1 | 10.3 | -10.7 | 15.4 | 63.0*
Cc1ccc(Cn2nnc3c(=O)[nH]c(C4CCCN(S(=O)(=O)c5ccccc5)C4)nc32)cc1 (centres undefined) | 28.9 | -3.4 | -8.3 | 0.0
CC1Cc2ccccc2N1S(=O)(=O)c1cccc(C(=O)N2CCN(c3ncccn3)CC2)c1 (centres undefined) | 17.0 | 19.4 | 38.3* | 77.4*
Cc1cc(NC(=O)c2ccccc2-c2ccccc2)ccc1Br | 19.1 | 72.0* | 0.5 | 80.5*
Cn1c(=N)n(CC(O)c2cccc3ccccc23)c2ccccc21 (centres undefined) | x | 5.4 | -8.3 | 101.8*
O=[N+]([O-])c1ccc(Cl)c(CN2CCC(O)CC2)c1 | 27.1 | -6.3 | 4.0 | 61.6*
SMILES | CHOP inhibitor | WT yeast gro inh | Arbovirus anti | L major viab
COCc1cc(=O)[nH]c(Sc2c(-c3ccccc3)c3ccc(Cl)cc3[nH]c2=O)n1 | 3.0 | -6.7 | 2.0 | -5.4
CN([C@@H](Cc1ccc(OS(=O)(=O)c2cccc3cnccc23)cc1)C(=O)N1CCN(c2ccccc2)CC1)S(=O)(=O)c1cccc2cnccc12 | 52.4 | -0.6 | -8.1 | 98.2*
Nc1c(N2CCCC2)cc(Cl)c2nonc12 | -261.4 | -15.1 | -2.1 | 86.4*
Fc1ccc(OCc2nc(-c3cccs3)no2)cc1 | -1.2 | -6.7 | -2.7 | -4.1
COc1ccc(C(C(=O)NC2CCCC2)N(Cc2ccccc2)C(=O)c2nsc(Cl)c2Cl)cc1 (centres undefined) | 69.0 | 63.1* | -23.9 | 8.0
CC1CCc2c(nc3ncnn3c2NCCc2ccccc2F)C1 (centres undefined) | 38.1 | 5.3 | 2.8 | 17.6
c1ccc2c(c1)ncn2CCN1CCCCC1 | 8.2 | -18.3 | -3.4 | -0.9
COC(=O)c1ccccc1NC(=O)CN1CCC(NC(=O)c2ccc(C)cc2)CC1 | 59.0 | 6.7 | 55.5* | 6.0
OCCCNC(=S)NC1CCCC1 | 7.7 | -0.7 | -1.5 | -7.8
CCOc1ccc(NC(=S)NC(C)c2cccs2)cc1 (centres undefined) | 6.6 | 32.4 | -3.7 | 16.7
COc1ccc(NC(=O)CSc2nc3ccccc3cc2Cc2ccccc2)cc1 | 53.4 | 29.7 | -6.6 | 4.3
Cc1nn(Cc2c(F)c(F)c(F)c(F)c2F)c(C)c1NC(=O)c1ccc(COc2ccc(Cl)cc2Cl)o1 | 70.2* | 46.9 | -15.3 | 27.0
CC(=O)Nc1cccc(-c2nnc(SCC(=O)n3c4c(c5ccccc53)CCCC4)n2C)c1 | 16.4 | -9.3 | 5.3 | -5.0
O=C(N/N=C/c1ccncc1)c1cc(Br)ccc1OCc1ccccc1 | 29.8 | -9.6 | -3.2 | -5.0
N#CC1=C(N)N(c2ccccc2)C2=C(C(=O)CCC2)C1c1cccs1 (centres undefined) | -86.0 | -30.0 | 8.3 | 73.5*
COc1ccc(C(O)P(=O)(OCC(C)C)OCC(C)C)c(OC)c1 (centres undefined) | -8.8 | 3.4 | 8.7 | 65.2*
CN1CCC(OC(=O)c2ccc(Br)cc2)CC1 | x | x | x | 84.9*
On1c2c(c3c4nonc4ccc31)CCCC2 | 36.0 | 73.9* | 1.1 | -6.9
CSc1nnc(C)c(=O)n1COC(=O)c1ccccc1 | -22.1 | -8.6 | 21.3 | 1.2
CC12CCC(C(=O)N3CCCCC3)([C@H](Br)C1=O)C2(C)C (some centres undefined) | -1.1 | x | x | x
Cc1nc(C)c(/C(O)=C/c2nc3ccccc3oc2=O)s1 | 36.8 | 42.4 | -15.2 | 75.7*
CC(NC(=O)CC(c1ccccc1)c1cc(Cl)ccc1O)c1ccccc1 (centres undefined) | 30.6 | 28.4 | -25.2 | 98.2*
CC(C)COC(=O)c1ccc2c(c1O)C(=O)c1ccccc1C2=O | -6.0 | 43.6 | -25.8 | 8.2
Cc1c(Cl)cccc1NC(=O)C(=O)NNC(=O)c1ccccc1F | -3.0 | 18.7 | -2.5 | 8.1
COc1ccc(C(=O)O)cc1S(=O)(=O)N(CCc1ccccc1)Cc1ccccc1 | 3.6 | x | x | x
SMILES | CHOP inhibitor | WT yeast gro inh | Arbovirus anti | L major viab
N=c1c2c3c(sc2ncn1Cc1ccccc1)CCCC3 | 23.0 | -21.7 | 8.5 | 91.9*
Cc1ccc(NC(=O)CS(=O)CC(=O)N(c2ccc(C)cc2)C(C)C(=O)NC2CCCCC2)cc1 (centres undefined) | 30.8 | 5.0 | 2.6 | -7.1
CCC(=O)NC(c1ccc([N+](=O)[O-])cc1)c1c(O)ccc2ccccc12 (centres undefined) | 19.6 | 12.1 | -34.0 | 69.3*
Cc1ccc(C(=O)c2cncc(Br)c2)cc1 | 23.7 | -7.5 | 8.3 | 20.4
CCOC(=O)c1sc2nccc(N(C)C)c2c1N=CNOCc1ccccc1 | 75.1* | 56.0 | -4.9 | 17.6
CSc1ccc(/C=C(/NC(=O)c2ccc(C)cc2)C(=O)Nc2cccc(C)c2)cc1 | 27.7 | 8.3 | 0.6 | 63.2*
O=C(N/N=C/c1c[nH]c2ccccc12)c1[nH]c2ccc(Br)cc2c1-c1ccccc1 | 92.4* | 96.0* | -33.5 | 3.0
COc1cc(C(=O)Nc2nnc(C)s2)c([N+](=O)[O-])cc1OC | -3.6 | x | x | x
CC(=O)/C(=C/N(C)C)C(=O)Nc1ccc(Cl)cc1Cl | 11.5 | 21.2 | 12.8 | -6.4
CCOC(=O)c1sc2nccc(N(C)C)c2c1N=CNOC | 26.9 | 3.3 | 1.6 | 6.8
